# Where “and” joins values, the source holds several entries; their conditions need not be identical. Equal entries are not always repeated. Results filed as inconclusive are left out. Calls of active or inactive are those of the source. Unless noted, calls follow the shape of the dose curve; as a rule, active = well fitted curve in the direction sought with a large enough effect; inconclusive = small, poorly fitted or top-dose-only effect, or another doubt; inactive = no such curve, though single readings can be large; an effect the other way counts as inactive or inconclusive.
# How the values were obtained:
# [1] = qHTS drug screen for cell cycle checkpoint inhibitors in PARPi-resistant BRCA-mutant ovarian cancer cell lines. (AID 1963452; calls by dose curve; also: potency is read from the fitted curve at half-maximal effect); conditions: PEO1/OlaR viability, CellTiter-Glo luminescence, 96 h; for Z-AUC: stronger effect = lower value
# Procedure, shortened: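 PEO1, PEO4 and PEO1/OlaR ovarian cancer cells, 600 per well, exposed 96 h at 37C to a dilution series. Viability read by CellTiter-Glo luminescence, normalized to DMSO and empty wells; activity summarized as Z-AUC.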
# [2] = target: Nuclear receptor subfamily 1 group I member 2 (Homo sapiens) (UniProt O75469); test: Dual reporter qHTS for antagonist of Pregnane X Receptor (hPXR) against the NCATS DSHEA and TCM libraries: Luminescence Readout (AID 1920060); conditions: hPXR dual reporter cells, luciferase luminescence, antagonist mode; series mostly up to 40 µM;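 also: HepG2 cells carrying hPXR luciferase reporter stimulated with rifampicin at 2 µM; 0% is about no effect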
# Procedure, shortened: (§1)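 In antagonist mode, 2 uM rifampicin was added to hPXR-Luc HepG2 cells alongside test substances, incubated 24 h at 37 C; luminescence gave reporter activity, and CellTiter-Fluor fluorescence (405/540 nm) gave viability.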
# [3] = Dual reporter qHTS for antagonist of Pregnane X Receptor (hPXR) against the NCATS DSHEA and TCM libraries: Fluorescence Readout (AID 1920061); conditions: PXR dual reporter cells, antagonist mode; series mostly up to 40 µM; also: 0% is about no effect
# Procedure, shortened: as §1
# [4] = qHTS profiling for inhibitors of Plasmodium falciparum proliferation (AID 504749); also: nearly all actives have a fitted effect of over 60% in size; also: potency is read from the fitted curve at half-maximal effect;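 as to activity, negative = inhibition: 0% = DMSO vehicle and full inhibition = artemisinin control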; conditions: P. falciparum in erythrocytes, SYBR Green DNA, 72 h, at 28.7 µM (top of the series)
# Procedure, shortened: (§2)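 Each compound contacts P. falciparum-infected red blood cells for 72 h at 37 C; lysis buffer (Tris, EDTA, saponin, Triton X, SYBR Green I) is added and fluorescence measured next morning; values normalized to controls.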
# [5] = system: 3D7; test: as above; conditions: P. falciparum in erythrocytes, SYBR Green DNA, 72 h; series mostly up to 28.7 µM
# Procedure, shortened: as §2
# [6] = system: 7G8; test: as above; conditions: P. falciparum in erythrocytes, SYBR Green DNA, 72 h; series mostly up to 28.7 µM
# Procedure, shortened: as §2
# [7] = system: AA1029; test: as above; conditions: P. falciparum in erythrocytes, SYBR Green DNA, 72 h; series mostly up to 28.7 µM
# Procedure, shortened: as §2
# [8] = system: AS120; test: as above; conditions: P. falciparum in erythrocytes, SYBR Green DNA, 72 h; series mostly up to 28.7 µM
# Procedure, shortened: as §2
# [9] = system: ATS189; test: as above; conditions: P. falciparum in erythrocytes, SYBR Green DNA, 72 h; series mostly up to 28.7 µM
# Procedure, shortened: as §2
# [10] = system: ATS95; test: as above; conditions: P. falciparum in erythrocytes, SYBR Green DNA, 72 h; series mostly up to 28.7 µM
# Procedure, shortened: as §2
# [11] = measured here: PEO1 parental Z-AUC
# Nuclear receptor subfamily 1 group I member 2 (Homo sapiens), sequence (O75469 whole entry, looked up): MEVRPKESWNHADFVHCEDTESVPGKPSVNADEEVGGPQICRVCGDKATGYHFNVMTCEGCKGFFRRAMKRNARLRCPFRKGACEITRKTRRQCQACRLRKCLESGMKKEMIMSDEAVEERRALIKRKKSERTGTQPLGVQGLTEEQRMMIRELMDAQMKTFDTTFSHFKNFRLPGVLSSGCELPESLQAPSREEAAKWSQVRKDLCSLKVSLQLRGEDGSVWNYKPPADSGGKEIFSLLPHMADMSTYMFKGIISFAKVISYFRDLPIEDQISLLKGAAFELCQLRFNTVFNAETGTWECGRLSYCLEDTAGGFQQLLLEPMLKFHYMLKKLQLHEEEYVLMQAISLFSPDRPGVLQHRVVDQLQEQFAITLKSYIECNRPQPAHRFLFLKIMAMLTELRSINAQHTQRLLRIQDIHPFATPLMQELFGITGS
compound,measurement,setting,value
CCc1nc(C(N)=O)c(Nc2ccc(N3CCC(N4CCN(C)CC4)CC3)c(OC)c2)nc1NC1CCOCC1,Z-AUC,[1],1.23 (inactive)
same,Z-AUC,[1]; [11],0.97
same,Z-AUC,[1]; measured here: PEO4 Z-AUC,0.904
Cc1nnc(C(C)C)n1C1CC2CCC(C1)N2CC[C@H](NC(=O)C1CCC(F)(F)CC1)c1ccccc1 (stereo not given in full),Z-AUC,[1],1.09 (inactive) and 0.404 (inactive)
same,Z-AUC,[1]; [11],1.65 and 0.521
same,Z-AUC,[1]; measured here: PEO4 Z-AUC,1.24 and 0.375
CNC(=O)c1ccc(Nc2ncc(C(F)(F)F)c(NCc3nccnc3N(C)S(C)(=O)=O)n2)cc1,Z-AUC,[1],-0.202 (inactive)
same,Z-AUC,[1]; [11],0.488
same,Z-AUC,[1]; measured here: PEO4 Z-AUC,-0.174
OC[C@H]1O[C@@H](Oc2cc(O)cc(/C=C/c3ccc(O)cc3)c2)[C@H](O)[C@@H](O)[C@@H]1O,Z-AUC,[1],1.9 (inactive)
same,Z-AUC,[1]; [11],1.63
same,Z-AUC,[1]; measured here: PEO4 Z-AUC,1.47
O=c1ccn([C@@H]2O[C@H](CO)[C@@H](O)[C@H]2O)c(=O)[nH]1,Z-AUC,[1],1.3 (inactive)
same,Z-AUC,[1]; [11],1.05
same,Z-AUC,[1]; measured here: PEO4 Z-AUC,0.867
CO[C@@H]1COCC[C@@H]1N[C@@H]1CC[C@@](C(=O)N2CCc3ncc(C(F)(F)F)cc3C2)(C(C)C)C1,Z-AUC,[1],0.278 (inactive)
same,Z-AUC,[1]; [11],1.21
same,Z-AUC,[1]; measured here: PEO4 Z-AUC,1.12
O=C(NC[C@H](O)CN1CCc2ccccc2C1)c1cc(NC2COC2)ncn1,Z-AUC,[1],0.421 (inactive)
same,Z-AUC,[1]; [11],0.62
same,Z-AUC,[1]; measured here: PEO4 Z-AUC,0.347
N#Cc1ccnc(N2C(=O)CC[C@H]2C(=O)N(c2cncc(F)c2)[C@H](C(=O)NC2CC(F)(F)C2)c2ccccc2Cl)c1,Z-AUC,[1],1.18 (inactive)
same,Z-AUC,[1]; [11],1.11
same,Z-AUC,[1]; measured here: PEO4 Z-AUC,1.26
CCNC(=O)CCC/C=C\C[C@@H]1[C@@H](/C=C/C(O)CCc2ccccc2)[C@@H](O)C[C@@H]1O (stereo not given in full),Z-AUC,[1],1.72 (inactive)
same,Z-AUC,[1]; [11],1.41
same,Z-AUC,[1]; measured here: PEO4 Z-AUC,1.49
COc1cc2c(cc1O)CCN[C@]21CS[C@@H]2c3c(OC(C)=O)c(C)c4c(c3[C@H](COC1=O)N1[C@@H]2[C@H]2c3c(cc(C)c(OC)c3O)C[C@@H]([C@@H]1O)N2C)OCO4,Potency,[1],0.0399 µM (active)
same,Z-AUC,[1]; [11],-2.17
same,Z-AUC,[1]; measured here: PEO4 Z-AUC,-1.65
CC1=CCC(C(C)(C)O)CC1 (stereo not given),outcome,[2],inactive
same,outcome,[3],inactive
same,"activity, negative = inhibition",[4]; parasite line A,7.42% (inactive)
same,"activity, negative = inhibition",[4]; parasite line B,12.4% (inactive)
same,Potency,[5],inactive
same,Potency,[6],inactive
same,Potency,[7],inactive
same,Potency,[8],inactive
same,Potency,[9],inactive
same,Potency,[10],inactive
CN(C)C/C=C/C(=O)Nc1ccc(C(=O)Nc2cccc(Nc3ncc(Cl)c(-c4c[nH]c5ccccc45)n3)c2)cc1,Z-AUC,[1],-2.19 (inactive)
same,Z-AUC,[1]; [11],-3.23
same,Z-AUC,[1]; measured here: PEO4 Z-AUC,-2.66
O=C(O)c1cnn(-c2nc3cc(OC(F)(F)F)c(Cl)cc3[nH]2)c1,Z-AUC,[1],0.292 (inactive)
same,Z-AUC,[1]; [11],-0.102
same,Z-AUC,[1]; measured here: PEO4 Z-AUC,-0.0473
CN1CC[C@@H](NC(=O)Nc2ccc(C#N)cc2)C[C@@H]1c1nc2ccccc2[nH]1,Z-AUC,[1],-0.312 (inactive)
same,Z-AUC,[1]; [11],0.0879
same,Z-AUC,[1]; measured here: PEO4 Z-AUC,-1.25
CC(C)N(C[C@H]1O[C@@H](n2cnc3c(N)ncnc32)[C@H](O)[C@@H]1O)C1CC(CCc2nc3ccc(C(C)(C)C)cc3[nH]2)C1 (stereo not given in full),Z-AUC,[1],1.59 (inactive)
same,Z-AUC,[1]; [11],1.75
same,Z-AUC,[1]; measured here: PEO4 Z-AUC,1.7
CC1=C(/C=C/C(C)=C/C=C/C(C)=C/C=C/C=C(C)/C=C/C=C(C)/C=C/C2=C(C)CCCC2(C)C)C(C)(C)CCC1,outcome,[2],inactive
same,outcome,[3],inactive
same,Z-AUC,[1],1.77 (inactive)
same,Z-AUC,[1]; [11],1.11
same,Z-AUC,[1]; measured here: PEO4 Z-AUC,0.804
same,"activity, negative = inhibition",[4]; parasite line A,0.195% (inactive)
same,"activity, negative = inhibition",[4]; parasite line B,-0.801% (inactive)
same,Potency,[5],inactive
same,Potency,[6],inactive
same,Potency,[7],inactive
same,Potency,[8],inactive
same,Potency,[9],inactive
same,Potency,[10],inactive
CCS(=O)(=O)N1CCC([C@@H](C)n2c(C)c(C(=O)NCc3c(OC)cc(C)[nH]c3=O)c3ccccc32)CC1,Z-AUC,[1],-0.188 (inactive)
same,Z-AUC,[1]; [11],0.682
same,Z-AUC,[1]; measured here: PEO4 Z-AUC,-0.124
Cc1c(C)c2c(c(C)c1O)CC[C@@](C)(CCC[C@H](C)CCC[C@H](C)CCCC(C)C)O2,outcome,[2],inactive
same,outcome,[3],inactive
same,"activity, negative = inhibition",[4]; parasite line A,-10.2% (inactive)
same,"activity, negative = inhibition",[4]; parasite line B,-2.69% (inactive)
same,Potency,[5],inactive
same,Potency,[6],inactive
same,Potency,[7],inactive
same,Potency,[8],inactive
same,Potency,[9],inactive
same,Potency,[10],inactive
CC1=C(/C=C/C(C)=C/C=C/C(C)=C/CO)C(C)(C)CCC1,outcome,[2],inactive
same,outcome,[3],inactive
same,Potency,[6],10 µM (active)
CCCCCCCC(=O)O,outcome,[2],inactive
same,outcome,[3],inactive
same,"activity, negative = inhibition",[4]; parasite line A,5.42% (inactive)
same,"activity, negative = inhibition",[4]; parasite line B,9% (inactive)
same,Potency,[5],inactive
same,Potency,[6],inactive
same,Potency,[7],inactive
same,Potency,[8],inactive
same,Potency,[9],inactive
same,Potency,[10],inactive
C=Cc1cc(O)cc2nc(-c3ccc(O)c(F)c3)oc12,Z-AUC,[1],0.0399 (inactive)
same,Z-AUC,[1]; [11],0.836
same,Z-AUC,[1]; measured here: PEO4 Z-AUC,0.548
COc1ncc(-c2ccc3c(Nc4cc(Oc5cc(F)cc(F)c5)cc(C(=O)O)c4)c(S(=O)(=O)NC4CC4)cnc3c2)c(OC)n1,Z-AUC,[1],-0.517 (inactive)
same,Z-AUC,[1]; [11],-0.369
same,Z-AUC,[1]; measured here: PEO4 Z-AUC,-0.317
CCCCN(CCCC)C(=O)CN1C[C@H](c2ccc3c(c2)OCO3)[C@@H](C(=O)O)[C@@H]1c1ccc(OC)cc1,Z-AUC,[1],0.882 (inactive)
same,Z-AUC,[1]; [11],0.661
same,Z-AUC,[1]; measured here: PEO4 Z-AUC,0.129
Oc1cc(O)c2c(c1)OC(c1ccc(O)c(O)c1)C(O)C2 (stereo not given),outcome,[3],inactive
same,"activity, negative = inhibition",[4]; parasite line A,-12.6% (inactive)
same,"activity, negative = inhibition",[4]; parasite line B,-13.8% (inactive)
same,Potency,[5],inactive
same,Potency,[6],inactive
same,Potency,[7],inactive
same,Potency,[8],inactive
same,Potency,[9],inactive
same,Potency,[10],inactive
CN(NC(=O)CC(=O)NN(C)C(=S)c1ccccc1)C(=S)c1ccccc1,Z-AUC,[1],1.67 (inactive)
same,Z-AUC,[1]; [11],1.08
same,Z-AUC,[1]; measured here: PEO4 Z-AUC,1.36
C[C@H]1[C@H](C)CC[C@]2(C(=O)O)CC[C@]3(C)C(=CC[C@@H]4[C@@]5(C)C[C@@H](O)[C@H](O)[C@@](C)(CO)[C@@H]5CC[C@]43C)[C@H]12,outcome,[2],inactive
same,outcome,[3],inactive
same,Z-AUC,[1],1.03 (inactive)
same,Z-AUC,[1]; [11],0.608
same,Z-AUC,[1]; measured here: PEO4 Z-AUC,0.842
CCC(=O)NS(=O)(=O)c1ccc(-c2c(-c3ccccc3)noc2C)cc1,Z-AUC,[1],-0.948 (inactive)
same,Z-AUC,[1]; [11],-1.08
same,Z-AUC,[1]; measured here: PEO4 Z-AUC,-1.33

# Reference: PubChem BioAssay (NCATS)
